Assay outcomes: PubChem BioAssay, several laboratories
MPTP inh: blocks calcium-induced mitochondrial swelling; isolated mouse mitochondria, Ca2+ swelling absorbance, 30 min; inhibition, % at 10 µM; 360,000 tested, 1.4% active;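 active = inhibition of 50% or more, scaled per plate between neutral and stimulator controls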;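 note: 0% = DMSO wells given calcium and 100% = 1 mM EGTA wells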
NR3A LBD binder: modulators (binders) of human NR3A ligand-binding domain. Tm shift relative to glycine control, % at 25 µM. 340,000 tested, 2.5% active. AID 1259313. NR3A LBD differential scanning fluorimetry, Tm shift; 0% = protein alone, 100% = glycine-bound protein;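 active = melting temperature shift of at least 10% of the positive control shift, at one fixed dose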
CSC inhib: cancer stem cell inhibition. cancer stem cell-like cells viability, luminescence. inhibition, % at 7.5 µM. 300,000 tested, 1.1% active. AID 2717; in the data active = inhibition above about 75%; inconclusive = no clear call, values can overlap the other calls; tested in HMLE shEcad cells
Mdm2-MdmX inh: disrupts the human Mdm2-MdmX interaction; inhibition, % at 8 µM; AID 485346; SaOS-2 split-luciferase Mdm2/MdmX complementation, luminescence; 330,000 tested, 3% active; O15151+Q00987;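 active = inhibition of at least 50% at 8 µM in the primary screen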
Target sequence (O15151 whole entry, looked up): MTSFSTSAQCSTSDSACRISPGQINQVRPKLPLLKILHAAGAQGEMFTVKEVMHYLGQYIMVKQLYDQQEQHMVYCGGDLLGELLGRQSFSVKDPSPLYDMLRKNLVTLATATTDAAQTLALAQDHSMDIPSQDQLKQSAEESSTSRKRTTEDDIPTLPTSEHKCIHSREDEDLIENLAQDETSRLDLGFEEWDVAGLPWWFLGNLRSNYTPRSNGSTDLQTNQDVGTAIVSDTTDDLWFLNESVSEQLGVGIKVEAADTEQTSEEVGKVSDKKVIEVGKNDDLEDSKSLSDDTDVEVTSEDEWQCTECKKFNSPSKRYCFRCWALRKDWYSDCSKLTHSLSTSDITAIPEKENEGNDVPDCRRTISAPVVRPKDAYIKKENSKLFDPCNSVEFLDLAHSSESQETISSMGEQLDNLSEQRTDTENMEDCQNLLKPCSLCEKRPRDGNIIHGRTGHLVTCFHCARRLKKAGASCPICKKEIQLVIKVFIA
Target sequence (Q00987 whole entry, looked up): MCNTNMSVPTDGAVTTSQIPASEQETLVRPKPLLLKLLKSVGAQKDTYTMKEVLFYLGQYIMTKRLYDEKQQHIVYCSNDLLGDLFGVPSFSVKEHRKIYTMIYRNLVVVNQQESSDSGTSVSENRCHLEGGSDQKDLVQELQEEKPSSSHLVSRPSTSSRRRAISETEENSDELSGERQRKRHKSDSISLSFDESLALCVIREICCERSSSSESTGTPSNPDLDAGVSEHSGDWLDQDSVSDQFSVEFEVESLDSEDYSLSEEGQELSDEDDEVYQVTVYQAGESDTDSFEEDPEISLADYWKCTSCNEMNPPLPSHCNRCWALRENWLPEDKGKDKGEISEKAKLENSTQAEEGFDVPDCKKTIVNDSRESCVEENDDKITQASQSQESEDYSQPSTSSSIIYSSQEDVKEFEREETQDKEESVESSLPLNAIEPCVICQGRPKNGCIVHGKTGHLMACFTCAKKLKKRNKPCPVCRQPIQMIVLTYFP
SKKanGAS inh: SKKanGAS growth inhibition | S. pyogenes SKKanGAS, kanamycin growth, BacTiter-Glo, 6 h | inhibition, % at 7.5 µM | 300,000 tested, 1.3% active | AID 1662;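 active = mean replicate score, as percent of positive control median, at least 50; inconclusive = mean below 50 but one replicate at or above 50; inactive = mean and every replicate below 50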;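 note: strain carries kanamycin resistance gene driven by streptokinase promoter and grows in 40 µg/ml kanamycin; loss of luminescence reflects streptokinase promoter inhibition or plain growth inhibition; 0% = median of DMSO wells and 100% = positive control at its reference dose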
Beta apoptosis: blocks beta cell apoptosis | INS-1E cytokine-induced death, ATP luminescence, 48 h; percent of positive-control rescue, neutral wells zero | protection from apoptosis, % (no concentration beside the values) | 300,000 tested, 0.8% active;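 active = Every replicate reaches about 75%, or at least half do and their mean reaches it too, limit read from the data; inconclusive = At least half of replicates reach the limit but their mean does not; inactive = Under half of replicates reach the limit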;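 note: 0% = cytokine-treated negative control wells and 100% = positive control rescue; higher means more ATP so stronger rescue from cytokine killing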
* = called active by the depositor; u = inconclusive; x = no result given. Hits are enriched below; roughly 6.9% of the tested compounds scored in any of these assays.

SMILES | MPTP inh | NR3A LBD binder | CSC inhib | Mdm2-MdmX inh | SKKanGAS inh | Beta apoptosis
Cc1nc2c([nH]c3ccc(Br)cc32)s1 | -2.7 | 14.8* | -2.8 | -10.1 | -5.7 | -2.8
Clc1cc(Cl)cc(C2=NC(Cc3ccccc3)CO2)c1 (configuration not stated) | -0.2 | 0.5 | -9.0 | 6.8 | -3.7 | -3.0
O=C(Nc1cccc(-c2csc(Nc3ccccc3)n2)c1)c1ccccc1 | 0.6 | 11.5* | 99.6* | -8.0 | 40.9 | 37.4
CCCCc1ccc(N=N/C(C(=O)Nc2ccc(NC(C)=O)cc2OC)=C(/C)O)cc1 | 2.0 | 2.1 | 80.0* | 3.2 | 1.1 | 4.4
COc1ccc(NS(=O)(=O)c2cccc(NC(=O)CCC(=O)c3ccc(Cl)cc3)c2)cc1 | 45.3 | 26.1* | 18.5 | 30.8 | 51.3* | 3.4
CCOC(=O)c1sc2ncnc(N3CCN(c4ccc(OC)cc4)CC3)c2c1C | 3.2 | 1.5 | 24.7 | -1.7 | 69.3* | 2.3
Cc1ccc(C2CC(c3ccccc3)=NN2C(=O)CSc2nnc(-c3ccncc3)n2C)o1 (configuration not stated) | 0.9 | 7.1 | 37.4 | 8.9 | -3.8 | -9.3
CCN(CC)S(=O)(=O)c1ccc(-c2nnc(SCC(=O)N3CCOCC3)o2)cc1 | 0.5 | x | -13.8 | -15.5 | -4.9 | 1.3
NC(=O)c1ccc(SCC(=O)OCC(=O)NCC2CCCCC2)c([N+](=O)[O-])c1 | 0.0 | -2.0 | -11.3 | 21.6 | -1.2 | -6.8
CCOc1ccc(N/C=C/C(=O)c2ccc(OC)c(OC)c2)cc1 | 1.5 | -6.1 | -1.3 | -48.0 | -4.4 | x
COc1ccc(Nc2nc(-c3ccccc3)c(C(=O)Nc3cccnc3)s2)cc1 | 1.8 | 18.8* | 8.1 | 19.2 | 4.4 | -5.1
CN1CCN(C(=O)c2ccc(N3CCCC3=O)cc2)CC1 | -0.9 | 333.5* | x | -6.7 | -13.6 | -7.0
COc1ccc(-c2csc(NC(=O)CN3C(=O)CCC3=O)n2)c(OC)c1 | 0.3 | 17.9* | -11.5 | -7.9 | -13.5 | -9.2
COc1cc(OC)cc(C(=O)Nc2nnc(NC(=S)Nc3ccccc3)s2)c1 | 0.5 | 25.7* | 25.3 | 30.6 | 51.8* | 10.1
COc1ccc(CC(=O)NC2CCCCCC2)c(OC)c1 | -0.3 | 1.2 | -4.5 | 14.6 | 0.6 | -5.0
COc1cc(C(C2C(=O)CC(C)(C)CC2=O)C2C(=O)CC(C)(C)CC2=O)ccc1O | 0.2 | -1.0 | -13.7 | -11.7 | -2.3 | -3.3
CCC(C)N1CC(=O)N2C(c3ccc(OC)cc3OC)c3[nH]c4ccccc4c3C[C@H]2C1=O (some centres not stated) | -1.1 | -0.5 | -19.0 | 5.2 | 6.6 | 7.6
CC(C)(C)c1ccc(CN(Cc2ccco2)Cc2nnnn2C2CCCC2)cc1 | 2.1 | 0.9 | -4.3 | 33.5 | 51.2* | 22.1
COc1ccc(C2(NC(C)=O)CCN(Cc3cccnc3)CC2)cc1 | 0.6 | 1.4 | -5.0 | -4.1 | 9.2 | -4.6
c1ccc(-c2csc(-c3ccc(-c4csnn4)cc3)n2)cc1 | 1.1 | 18.6* | -2.5 | -18.4 | -13.1 | 9.1
Oc1ccc(/C=N/Nc2ccnc3cc(Cl)ccc23)c(O)c1O | 8.4 | 18.5* | -4.1 | 12.4 | 8.0 | -9.4
NC(=S)N=Nc1ccc(O)cc1 | 6.5 | -1.4 | x | x | x | x
O=C(CN1CCCC1)N1c2ccccc2Sc2ccccc21 | -0.9 | -1.4 | -13.1 | 20.2 | 0.5 | -7.5
CCc1ccc(S(=O)(=O)c2n[nH]n3c2nc(=O)c2ccccc23)cc1 | 32.9 | -10.6 | 24.7 | -3.8 | 12.0 | 2.6
COc1ccc(-n2c(=S)[nH]c3cc(C(=O)Nc4ccc(C)c(F)c4)ccc3c2=O)c(OC)c1 | 3.0 | 13.3* | 15.7 | 14.8 | 76.1* | 24.2
SMILES | MPTP inh | NR3A LBD binder | CSC inhib | Mdm2-MdmX inh | SKKanGAS inh | Beta apoptosis
COC(=O)c1cc(-c2ccc(Br)cc2)c2c(=O)[nH]c(=O)n(C)c2n1 | 0.2 | 1.2 | -3.4 | 43.4 | 61.6* | 6.1
O=C(O)c1cc(S(=O)(=O)N(Cc2ccccc2)c2ccc(Cl)cc2)ccc1Cl | 1.8 | 39.1* | -13.4 | 20.5 | 4.0 | x
Cc1ccc(S(=O)(=O)NCCC(=O)N2CCC(C)CC2)cc1 | -1.5 | 2.5 | -15.4 | 9.9 | x | -4.3
CCCCCCn1c(=O)[nH]c2nc3cc(N)ccc3nc2c1=O | x | -8.9 | 81.8* | x | 24.6 | -12.9
CCN1C(=NCC2CC2)N[C@@H](c2cccc(C(F)(F)F)c2)C(C(=O)OC)=C1C | 0.3 | 0.0 | 4.5 | 27.9 | 5.7 | 7.3
O=C(N/N=C(\c1ccccc1)c1cccnc1)c1ccc(O)cc1 | -0.8 | -0.9 | -7.6 | 13.1 | -4.4 | -1.4
O=S(=O)(/N=C(/c1ccccc1)N1CCOCC1)c1ccc(Br)cc1 | -2.1 | 0.3 | x | 3.8 | -0.8 | x
O=C(NC1(N2CCOCC2)CC1)c1ccc(Cl)cc1 | -0.3 | 2.0 | -11.1 | 14.7 | -5.7 | -1.6
Cc1ccc(NC(=O)/C(=C\c2cccc([N+](=O)[O-])c2)NC(=O)c2cccs2)cc1 | 0.7 | 0.8 | -13.2 | 36.3 | 3.0 | x
Cc1ccc(CNC(=O)c2cc(=O)c3ccccc3o2)cc1 | -1.2 | 0.5 | -5.7 | 14.5 | -2.5 | -1.7
COc1ccc(-c2cn[nH]c2-c2ccc(OCc3ccc([N+](=O)[O-])cc3)cc2O)cc1OC | 18.9 | 15.3* | x | 30.4 | 6.9 | 16.6
OCCC1CN(Cc2cccn2-c2ccccn2)CCN1C1CCCCC1 (configuration not stated) | 0.3 | -2.5 | 10.9 | -44.1 | -8.2 | -2.1
S=C1Cc2ccccc2C(c2ccc(Cl)cc2)N1 (configuration not stated) | 1.6 | 0.6 | 9.7 | 11.0 | 17.0 | 0.1
Cc1ccc(-c2ccc(C3C(C#N)=C(N)Oc4n[nH]c(C)c43)o2)cc1 (configuration not stated) | 7.2 | -2.7 | 13.9 | 0.9 | 1.0 | -1.4
O=C(NNC(=S)NC(=O)c1ccccc1[N+](=O)[O-])c1ccccc1O | -1.3 | -4.4 | 9.2 | 11.5 | 0.0 | 4.8
Cc1ccc(C(C)C)c(OCc2ccc(C(=O)N/N=C/c3ccc(O)cc3O)cc2)c1 | 2.6 | 26.0* | 100.6* | x | 86.7* | 116.5*
O=c1ccc(C(F)(F)F)cn1Cc1cc(=O)n2cc(Br)ccc2n1 | 0.2 | -2.3 | 0.0 | 9.1 | 4.2 | 2.2
